ssDAF12 agonist = S. stercoralis DAF-12 nuclear receptor activators, primary screen, cell-based, luminescence, HEK293, GRIP1 co-expression, lit1-tk-luc. AID 652126, 2013. activation, % at 6.8 µM. HEK293 ssDAF-12/GRIP1 lit1-tk-luc reporter; % of 3 µM dafachronic acid response. 370,000 tested, 1% active;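 active = activation above the mean over all tested compounds plus 3 SD, cut at about 0.9% in these data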
hgDAF-12 ag = H. glycines DAF-12 receptor agonists, primary screen, cell-based, luminescence, HEK293, GAL4 fusion, UAS-luciferase; AID 687014, 2013; activation, % at 6.8 µM; HEK293 GAL4-hgDAF12 UAS-luciferase reporter, agonist luminescence; normalized to butyrate control; Nuclear hormone receptor DAF-12 (Heterodera glycines), GAL4 fusion; 370,000 tested, 1.8% active;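 active = activation above a cutoff set at the mean of all screened compounds plus 3 SD, cut at about 10% in these data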
DAX1 inh-1 = DAX1 (NR0B1) inhibitors, primary screen, cell-based, HEK293, Gal4-DAX1, luciferase luminescence. Nuclear receptor subfamily 0 group B member 1 (Homo sapiens), P51843. 340,000 tested, 0.99% active. inhibition, % at 6.75 µM. HEK293 Gal4-DAX1 luciferase reporter;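 active = inhibition above the mean over all tested compounds plus 3 SD, cut at about 4.2% in these data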;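 note: inhibition shows as a rise in luminescence from relieved DAX1 repression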
Target sequence (P51843 207-470 limits assumed): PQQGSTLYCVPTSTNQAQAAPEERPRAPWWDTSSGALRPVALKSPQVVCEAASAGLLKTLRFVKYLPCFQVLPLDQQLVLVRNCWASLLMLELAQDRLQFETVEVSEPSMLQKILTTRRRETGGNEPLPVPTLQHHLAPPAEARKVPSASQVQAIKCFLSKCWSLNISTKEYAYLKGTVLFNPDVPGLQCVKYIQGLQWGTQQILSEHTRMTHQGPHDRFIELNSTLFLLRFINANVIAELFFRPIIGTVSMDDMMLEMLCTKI
hcDAF-12 act = H. contortus DAF-12 nuclear receptor activators, primary screen, cell-based, luminescence, HEK293, lit1-tk-luc reporter. activation, % at 6.8 µM. AID 652067, 2013. HEK293 hcDAF-12 lit1-tk-luc reporter; 0% DMSO, 100% Δ7-dafachronic acid. 370,000 tested, 1.4% active;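 active = activation above the mean of all tested compounds plus 3 SD, cut at about 5.5% in these data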
DAX1 inh-2 = DAX1 (NR0B1) inhibitors on StAR promoter, primary screen, cell-based, luminescence, SF-1 (NR5A1), full-length DAX-1; HEK293T StAR-luciferase reporter, SF-1/DAX-1 repression relief; 370,000 tested, 1.1% active; inhibition, % at 6.8 µM;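 active = inhibition above the mean over all tested compounds plus 3 SD, cut at about 3.6% in these data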;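 note: higher inhibition means more luminescence from relief of DAX-1 repression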
LXR ag = LXR agonists, Gal4 luciferase reporter, confirmation, counter-screen for hcDAF-12 agonist project, cell-based, luminescence, HEK293, H. contortus campaign; shares compounds with hcDAF-12 act; HEK293 Gal4-LXR tk-luc reporter, 24 h; normalized: DMSO 0%, positive control 100%; activation, % at 6.8 µM; 3,400 tested, under 10 active; AID 743027, 2013;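 active = mean percent activation of the reporter above a cutoff set as the average over tested compounds plus their standard deviation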
hcDAF12 ag = H. contortus DAF-12 receptor agonists, confirmation, cell-based, luminescence, HEK293, lit1-tk-luc, triplicate | HEK293 hcDAF-12 lit1-tk-luc reporter; % of Δ7-dafachronic acid response | 3,400 tested, 61% active | AID 743032, 2013 | shares compounds with hcDAF-12 act | activation, % at 6.8 µM;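 active = mean activation across triplicate tests above the threshold derived from the earlier primary screen, cut at about 5.5% in these data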
hgDAF12 conf = H. glycines DAF-12 receptor agonists, confirmation, cell-based, luminescence, HEK293, GAL4-LBD fusion; shares compounds with hgDAF-12 ag; HEK293 GAL4-hgDAF12 luciferase reporter, agonist mode; percent of butyrate response; activation, % at 6.8 µM; 3,300 tested, 80% active;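 active = mean activation over triplicate wells above the hit cutoff derived from the earlier primary screen, cut at about 11% in these data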
LXRb DAF12 ctr = LXR agonists, Gal4 luciferase reporter, confirmation, counter-screen for hgDAF-12 agonist project, cell-based, luminescence, HEK293, H. glycines campaign. shares compounds with hgDAF-12 ag. 24 h. activation, % at 6.8 µM. 3,300 tested, under 10 active. AID 743051, 2013;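 active = mean activation of the triplicate above a set limit carried over from the primary screen, none filed active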
Each line names hits and unclear results; the compound was inactive in the other large screens (follow-up assays come after a bar, where shown). This is a sample that favours compounds with a hit; in the whole collection about 4.1% have one here.

CC1Oc2ccccc2C=C1/C=N/NC(=O)c1ccccc1 (stereo unspecified)	hgDAF-12 ag 14 | hgDAF12 conf inactive | LXRb DAF12 ctr inactive
CN1CCCCC(NC(=O)CSc2ccccc2)C1=O (stereo unspecified)	none (no result: DAX1 inh-1)
O=C(CSc1ncnc2ccccc12)c1cccs1	ssDAF12 agonist 2.4, hgDAF-12 ag 19.4, hcDAF-12 act 15.8 | LXR ag inactive | hcDAF12 ag 8.8 | hgDAF12 conf 16.6 | LXRb DAF12 ctr inactive
Cc1ccccc1Cn1cc(COC(=O)Nc2ccc(F)cc2)nn1	none (no result: DAX1 inh-1)
Cc1ccc(CN2CCN(CC(C)C)C(CCO)C2)s1 (stereo unspecified)	hgDAF-12 ag 15.1 | hgDAF12 conf inactive | LXRb DAF12 ctr inactive
Clc1ccccc1-c1ncc(-c2ccccc2)o1	ssDAF12 agonist 1.4, hgDAF-12 ag 14, DAX1 inh-1 5.2, hcDAF-12 act 9.7 | LXR ag inactive | hcDAF12 ag 7.8 | hgDAF12 conf 21 | LXRb DAF12 ctr inactive
CCc1ccc(/C=C/C(=O)c2c(C)cc(C)[nH]c2=O)cc1	none
O=C(Nc1nccs1)c1ccc2ccccc2c1	ssDAF12 agonist 2.2, hgDAF-12 ag 21.0, hcDAF-12 act 17.4 | LXR ag inactive | hcDAF12 ag 13.7 | hgDAF12 conf 26.4 | LXRb DAF12 ctr inactive
CCCc1c(-c2ccc(F)cc2F)ncn1Cc1ccccc1OC	none (no result: DAX1 inh-1)
Cc1c(C(=O)Nc2nccs2)oc2ccccc12	ssDAF12 agonist 3.2, hgDAF-12 ag 17.8, DAX1 inh-1 4.6, hcDAF-12 act 14.9 | LXR ag inactive | hcDAF12 ag 13.2 | hgDAF12 conf 25.0 | LXRb DAF12 ctr inactive
Nc1nc(-c2cc(-c3ccccc3)no2)cs1	hgDAF-12 ag 18, hcDAF-12 act 7.9 | LXR ag inactive | hcDAF12 ag inactive | hgDAF12 conf 21 | LXRb DAF12 ctr inactive
N#Cc1c(-c2ccccc2)nc(-c2ccccc2)[nH]c1=O	none
O=C(Nc1ccc(Cl)cc1)Nc1cccc2nsnc12	ssDAF12 agonist 1.3, hgDAF-12 ag 15, hcDAF-12 act 12 | LXR ag inactive | hcDAF12 ag 11 | hgDAF12 conf 20 | LXRb DAF12 ctr inactive
CCOC(=O)c1c(C)oc2c1c(C(c1cccnc1)N1CCCCC1)c(O)c1ccccc12 (stereo unspecified)	ssDAF12 agonist 1.8, hgDAF-12 ag 14.2, hcDAF-12 act 10.5 | LXR ag inactive | hcDAF12 ag 6.8 | hgDAF12 conf inactive | LXRb DAF12 ctr inactive
Cc1ccc(/C=C2\C(=O)ON=C2c2ccccc2)o1	none (no result: DAX1 inh-1)
C/C(=N\Nc1ncc(Cl)cc1Cl)c1ccc(OC(F)F)cc1	hgDAF-12 ag 20.1, hcDAF-12 act 6.6 | LXR ag inactive | hcDAF12 ag inactive | hgDAF12 conf inactive | LXRb DAF12 ctr inactive
Cc1ccc(Nc2ncnc3c2oc2ccccc23)cc1	ssDAF12 agonist 1.3, hgDAF-12 ag 15.4, DAX1 inh-1 4.3, hcDAF-12 act 10.9 | LXR ag inactive | hcDAF12 ag 8.1 | hgDAF12 conf 18.5 | LXRb DAF12 ctr inactive
O=C(OCN1C(=O)c2ccccc2C1=O)c1cccnc1SC(F)F	none
C#CCn1c2ccccc2c(=O)n1C(C)C	none (no result: DAX1 inh-1)
CC(C)(C)CC(=O)O/N=C(\N)c1ccccn1	hgDAF-12 ag 14, hcDAF-12 act 6.3 | hgDAF12 conf 13 | LXRb DAF12 ctr inactive
CCOC(=O)CNC(=O)CSc1nc2ccccc2c(=O)n1-c1ccc(Cl)cc1	none (no result: DAX1 inh-1)
C[C@@H]1C[C@H]2[C@@H](C)C(=O)N3[C@H](c4ccccc4)[C@H](C)C[C@H]3[C@@H](C)C(=O)N2[C@@H]1c1ccccc1	none (no result: DAX1 inh-1)
COc1cccc(N=c2oc3ccccc3cc2-c2nc3ccccc3[nH]2)c1	ssDAF12 agonist 2.6, hgDAF-12 ag 16, hcDAF-12 act 15 | LXR ag inactive | hcDAF12 ag 6.7 | hgDAF12 conf 19 | LXRb DAF12 ctr inactive
COc1cc(C(=O)N/C(=C\c2cn(S(=O)(=O)N(C)C)c3ccccc23)C(=O)NCCCO)cc(OC)c1OC	none
CCOc1ccc(-c2ccc(SCC(=O)NC3CCCCC3)nn2)cc1	none
O=C1c2ccccc2C(=O)N1CCOc1ccccc1	ssDAF12 agonist 1.2, hgDAF-12 ag 13.6, hcDAF-12 act 6.9 | LXR ag inactive | hcDAF12 ag 8.8 | hgDAF12 conf 16.6 | LXRb DAF12 ctr inactive
O=C(Nc1nc2ccccc2[nH]1)c1ccccc1OC(F)F	hgDAF-12 ag 14, hcDAF-12 act 13 | LXR ag inactive | hcDAF12 ag 14 | hgDAF12 conf 14 | LXRb DAF12 ctr inactive
Fc1cccc(Cl)c1CN1CCN(c2nc3ccccc3s2)CC1	hgDAF-12 ag 13 | hgDAF12 conf 11 | LXRb DAF12 ctr inactive
COc1ccc(-c2cc3ccc(OCC(N)=O)cc3oc2=O)cc1OC	none
COC(=O)[C@]12C[C@H](CC(=O)N3CCCCC3)C(=O)N(Cc3cccc4ccccc34)C1=C[C@H](C(C)C)O[C@@H]2C1CC1	none (no result: DAX1 inh-1)
